{"source": "PubChem BioAssay (EPA / NIEHS)", "key": {"[1]": {"assay": "CCTE_Shafer_MEA_dev_firing_rate_mean: CCTE's Neural Network Formation Assay for Mean Firing Rate, Shafer Lab (AID 2284031)", "outline": "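Extracellular spike frequency, AUC over DIV 5–12 recordings, in rat cortical neuron MEA cultures dosed from plating; loss direction vs DMSO.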"}, "[2]": {"assay": "CCTE_Shafer_MEA_dev_per_burst_spike_percent: CCTE's Neural Network Formation Assay for Percent of Spikes in a Burst, Shafer Lab (AID 2284032)", "outline": "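Value is trapezoidal AUC over recordings on days 5, 7, 9 and 12 of the well-mean fraction of spikes falling in single-electrode bursts; rat cortical cultures exposed continuously from plating, treatment renewed DIV 5 and 9, fitted downward against DMSO.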"}, "[3]": {"assay": "CCTE_Shafer_MEA_dev_active_electrodes_number: CCTE's Neural Network Formation Assay for Number of Active Electrodes, Shafer Lab (AID 2284040; active means hit-call score of the fitted dose curve at least 0.9, where 1 is the maximum)", "outline": "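Developing rat cortical networks on MEAs, exposed DIV 0–12. Value is the AUC of active-electrode counts (≥5 spikes/min) from days 5, 7, 9, 12, relative to DMSO.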"}, "[4]": {"assay": "CCTE_Shafer_MEA_dev_burst_rate: CCTE's Neural Network Formation Assay for Burst Rate, Shafer Lab (AID 2284042)", "outline": "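Primary rat cortical neurons on PEI-coated 48-well MEA plates (laminin added with cells at plating) (16 electrodes/well), exposed from plating to day 12, dosing renewed at DIV 5 and 9. Burst rate averaged over active electrodes, recorded DIV 5, 7, 9, 12, summarized as AUC; loss versus DMSO.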"}, "[5]": {"assay": "CCTE_Shafer_MEA_dev_bursting_electrodes_number: CCTE's Neural Network Formation Assay for Number of Bursting Electrodes, Shafer Lab (AID 2284043; active means hit-call score of the fitted dose curve at least 0.9, where 1 is the maximum)", "outline": "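Counted: electrodes with burst rate ≥1 per 2 min in each well. Cells: primary rat cortex, 1.5 x 10^5/well, on 16-electrode MEA wells. Exposure: DIV 0–12, compound renewed DIV 5 and 9. Recording days 5, 7, 9, 12; AUC vs DMSO baseline.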"}, "[6]": {"assay": "CCTE_Shafer_MEA_dev_per_burst_interspike_interval: CCTE's Neural Network Formation Assay for Burst Interspike Interval, Shafer Lab (AID 2284044)", "outline": "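Developmental network-formation MEA in primary rat cortical cultures with exposure spanning days 0–12. Within-burst ISI is averaged per well and integrated across recording days by area under the curve, with DMSO as negative control baseline.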"}, "[7]": {"assay": "CCTE_Shafer_MEA_dev_burst_duration_mean: CCTE's Neural Network Formation Assay for Mean Burst Duration, Shafer Lab (AID 2284045)", "outline": "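Network-formation assay in primary rat cortical neurons; treatment spans twelve days of development. Mean burst duration per well is integrated by trapezoidal AUC and fitted in the loss-of-signal direction against DMSO baseline.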"}, "[8]": {"assay": "CCTE_Shafer_MEA_dev_interburst_interval_mean: CCTE's Neural Network Formation Assay for Mean Interburst Interval, Shafer Lab (AID 2284046)", "outline": "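Recordings on days 5, 7, 9 and 12 give well-mean interburst interval across actively bursting electrodes, summarized as area under the curve. Cultures: rat cortical neurons, continuous exposure from day 0, compound renewed at feeds; decrease analyzed versus DMSO.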"}, "[9]": {"assay": "CCTE_Shafer_MEA_dev_inter_network_spike_interval_mean: CCTE's Neural Network Formation Assay for Mean Inter-network Spike Interval, Shafer Lab (AID 2284047)", "outline": "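Primary rat cortical neurons on 16-electrode MEA wells, exposed from plating day 0 through DIV 12, compound renewed at DIV 5 and 9 media changes. Mean interval between network-spike peaks recorded DIV 5, 7, 9, 12; collapsed as trapezoidal AUC, fitted downward versus DMSO.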"}, "[10]": {"assay": "CCTE_Shafer_MEA_dev_network_spike_number: CCTE's Neural Network Formation Assay for Number of Network Spikes, Shafer Lab (AID 2284048)", "outline": "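Extracellular recordings from 16-electrode wells track network formation in rat cortical cultures under continuous treatment from plating. The endpoint is network spike number, expressed as AUC across DIV 5–12 relative to DMSO vehicle.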"}, "[11]": {"assay": "CCTE_Shafer_MEA_dev_network_spike_peak: CCTE's Neural Network Formation Assay for Mean Number of Electrodes in Network Spike, Shafer Lab (AID 2284049)", "outline": "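Continuous 12-day exposure of rat cortical cultures, starting at plating, on MEA plates. Endpoint: electrodes participating in network-spike peaks, AUC across DIV 5–12, DMSO as negative control.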"}, "[12]": {"assay": "CCTE_Shafer_MEA_dev_spike_duration_mean: CCTE's Neural Network Formation Assay for Mean Spike Duration, Shafer Lab (AID 2284051)", "outline": "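Primary rat cortical neurons on 16-electrode MEA wells (PEI-coated, laminin in plating drop), exposed from plating through DIV 12 with compound renewed at DIV 5 and 9. Mean network-spike duration recorded DIV 5, 7, 9, 12; trapezoidal AUC across days, DMSO baseline.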"}, "[13]": {"assay": "CCTE_Shafer_MEA_dev_network_spike_duration_std: CCTE's Neural Network Formation Assay for Standard Deviation of Network Spike Duration, Shafer Lab (AID 2284052)", "outline": "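Primary rat cortical neurons on PEI-coated 16-electrode MEA wells, exposed from plating day 0 through day 12 with compound renewed at DIV 5 and 9. Network spike duration SD recorded on days 5, 7, 9, 12, collapsed as trapezoidal AUC; loss-of-signal fit versus DMSO.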"}, "[14]": {"assay": "CCTE_Shafer_MEA_dev_per_network_spike_spike_number_mean: CCTE's Neural Network Formation Assay for Mean Number of Spikes in a Network Spike, Shafer Lab (AID 2284053)", "outline": "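Primary rat cortical neurons on 48-well, 16-electrode MEA plates were exposed from plating to DIV 12, with dosing renewed on DIV 5 and 9. Spikes per network spike (0.05 s peak window) were recorded on DIV 5, 7, 9 and 12 and collapsed as trapezoidal AUC versus DMSO.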"}, "[15]": {"assay": "CCTE_Shafer_MEA_dev_per_network_spike_spike_percent: CCTE's Neural Network Formation Assay for Percent of Spikes in a Network Spike, Shafer Lab (AID 2284054)", "outline": "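Developing networks of rat cortical neurons are dosed at day 0 and recorded extracellularly four times up to day 12. The endpoint is the area under the curve of percent spikes in network spikes, fitted in the negative direction relative to DMSO.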"}, "[16]": {"assay": "CCTE_Shafer_MEA_dev_LDH: CCTE's Lactate Dehydrogenase Assay for Cytotoxicity in the Neural Network Formation Assay, Shafer Lab (AID 2284068; active means hit-call score of the fitted dose curve at least 0.9, where 1 is the maximum)", "outline": "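Primary rat cortical neurons were plated on PEI/laminin MEA plates and exposed from day 0 for twelve days, with compound renewed at DIV 5 and 9. Cytotoxicity was determined by spectrophotometric LDH assay relative to DMSO.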"}, "[17]": {"assay": "CCTE_Shafer_MEA_dev_correlation_coefficient_mean: CCTE's Neural Network Formation Assay for Mean Correlation Coefficient, Shafer Lab (AID 2284093)", "outline": "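Spontaneous activity recorded on days 5, 7, 9 and 12 post-plating; pairwise spike correlations are averaged across active electrodes and collapsed to an area-under-curve. Rat cortical cultures are dosed from plating through 12 days, with compound renewed at media changes.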"}, "[18]": {"assay": "UKN2_HCS_IMR90_neural_migration: University of Konstanz (UKN) Leist Lab Neural Crest Cell Migration Assay in human induced IMR90 Pluripotent Stem Cells (UKN2) (AID 2284204)", "conditions": "actives raise or lower the signal", "outline": "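Using a 96-well stopper format with PLO/laminin/fibronectin coating, neural crest cells from iPSC migrate in cytokine-supplemented N2-S medium; after 24 h, chemicals are applied for a further 24 h, then cells are imaged after dye staining.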"}, "[19]": {"assay": "IUF_NPC1b_proliferation_BrdU_72hr: Leibniz Research Institute for Environmental Medicine (IUF) 72-hour Neural Progenitor Cell Bromodeoxyuridine (BrdU) Proliferation Assay (NPC1b) (AID 2284207)", "outline": "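Neural progenitor spheres of human fetal origin are treated for three days; BrdU added for the last 16 h is quantified by luminescence ELISA, with DMSO as baseline and EGF/FGF omission as positive control.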"}, "[20]": {"assay": "IUF_NPC1a_proliferation_area_72hr: Leibniz Research Institute for Environmental Medicine (IUF) 72-hour Neural Progenitor Cell Proliferation Area Assay (NPC1a) (AID 2284208)", "outline": "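Proliferation is scored as sphere area gain in primary human fetal neural progenitors treated for 72 h in EGF/FGF-containing medium. Viability, LDH and BrdU readouts come from the same wells.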"}, "[21]": {"assay": "IUF_NPC1_viability_72hr: Viability Assessment at 72 hours in the Leibniz Research Institute for Environmental Medicine (IUF) Neural Progenitor Cell Proliferation Assay (NPC1) (AID 2284209)", "outline": "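Three-day continuous exposure of human neural progenitor spheres under EGF/FGF-driven proliferation; cell viability scored by alamar blue signal versus DMSO.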"}, "[22]": {"assay": "CCTE_Mundy_HCI_Cortical_Synap_Neur_Matur_NeuriteSpotCountPerNeuriteLength: CCTE's Synaptogenesis and Neurite Maturation Assay in rat cortical cells for Neurite Spot Count per Neurite Length, Mundy Lab (AID 2284210)", "outline": "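Neurite-associated synapse density (synaptophysin puncta per unit neurite length) is measured by fluorescence high-content imaging in rat cortical cultures treated from DIV 7 and fixed at DIV 12, with DMSO as negative control.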"}, "[23]": {"assay": "CCTE_Mundy_HCI_Cortical_Synap_Neur_Matur_BPCount: CCTE's Synaptogenesis and Neurite Maturation Assay in rat cortical cells for Branch Point Count, Mundy Lab (AID 2284211)", "outline": "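In this multiplexed morphology assay, cortical cells from rat receive chemicals at DIV 7 and are fixed at DIV 12, then immunostained and imaged; branch points are counted, with DMSO as baseline.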"}, "[24]": {"assay": "CCTE_Mundy_HCI_Cortical_NOG_NeuriteCount: CCTE's Neurite Outgrowth Assay in rat cortical cells for Neurite Count, Mundy Lab (AID 2284212);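 further: cells fixed about two days after chemical exposure began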", "outline": "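Rat cortical primary cells; compound added 2 h post-plating, 1/10 dilution of working solution. Anti-betaIII-tubulin/AF488 ICC; ArrayScan neurite count vs DMSO.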"}, "[25]": {"assay": "CCTE_Mundy_HCI_Cortical_Synap_Neur_Matur_NeuriteLength: CCTE's Synaptogenesis and Neurite Maturation Assay in rat cortical cells for Neurite Length, Mundy Lab (AID 2284214)", "outline": "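DMSO-normalised neurite length, from high-content imaging of anti-MAP2-stained rat cortical cells fixed at DIV 12. Glia were suppressed with AraC (DIV 5) before chemical exposure from DIV 7.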"}}, "note": "Inconclusive results are not listed. The source made the active and inactive calls. How the source made its calls, unless noted: active means hit-call score of the fitted dose curve at least 0.9, where 1 is the maximum; inactive means score below 0.9.", "data": [{"smiles": "CCCCCC(C)(CC)C(=O)NC", "note": "(stereo not given)", "values": [{"measurement": "outcome", "setting": "[1]", "value": "inactive"}, {"measurement": "AC50", "setting": "[2]", "value": "74.5 µM (active)"}, {"measurement": "AC50", "setting": "[3]", "value": "50 µM (active)"}, {"measurement": "outcome", "setting": "[4]", "value": "inactive"}, {"measurement": "AC50", "setting": "[5]", "value": "50 µM (active)"}, {"measurement": "outcome", "setting": "[6]", "value": "inactive"}, {"measurement": "outcome", "setting": "[7]", "value": "inactive"}, {"measurement": "outcome", "setting": "[8]", "value": "inactive"}, {"measurement": "outcome", "setting": "[9]", "value": "inactive"}, {"measurement": "outcome", "setting": "[10]", "value": "inactive"}, {"measurement": "outcome", "setting": "[11]", "value": "inactive"}, {"measurement": "AC50", "setting": "[12]", "value": "9.92 µM (active)"}, {"measurement": "outcome", "setting": "[13]", "value": "inactive"}, {"measurement": "outcome", "setting": "[14]", "value": "inactive"}, {"measurement": "outcome", "setting": "[15]", "value": "inactive"}, {"measurement": "AC50", "setting": "[16]", "value": "50 µM (active)"}, {"measurement": "outcome", "setting": "[17]", "value": "inactive"}, {"measurement": "outcome", "setting": "[18]", "value": "inactive"}, {"measurement": "AC50", "setting": "[19]", "value": "85.3 µM (active)"}, {"measurement": "outcome", "setting": "[20]", "value": "inactive"}, {"measurement": "outcome", "setting": "[21]", "value": "inactive"}, {"measurement": "outcome", "setting": "[22]", "value": "inactive"}, {"measurement": "outcome", "setting": "[23]", "value": "inactive"}, {"measurement": "outcome", "setting": "[24]", "value": "inactive"}, {"measurement": "outcome", "setting": "[25]", "value": "inactive"}]}]}
